Data from PubChem BioAssay AID1851 (National Center for Advancing Translational Sciences (NCATS), 2009).
“And” between values parts separate entries of the source, which are not always exact repeats. Identical values can stand only once. About 5,700 (36%) of roughly 16,000 compounds were called active. Roughly 24% stayed inconclusive and do not appear here. The call rests on the fitted dose curve; in most records, active means well fitted curve in the direction sought with a large enough effect; inconclusive means small, poorly fitted or top-dose-only effect, or effect the other way; inactive means no such curve, though single readings can be large or run the other way. The list shows a part of the results. Some structures have more than one record in an assay (separate samples or runs), and their calls can disagree.

molecular target: Cytochrome P450 1A2 (Homo sapiens) (UniProt P05177); experiment: Cytochrome panel assay with activity outcomes; conditions: recombinant CYP, pro-luciferin dealkylation, luminescence, p450-cyp1a2; series mostly up to 57.1 µM
On the % scale 0 is the no-effect control and ±100 the full control effect.

Sequence of Cytochrome P450 1A2 (Homo sapiens) (P05177 whole entry, looked up): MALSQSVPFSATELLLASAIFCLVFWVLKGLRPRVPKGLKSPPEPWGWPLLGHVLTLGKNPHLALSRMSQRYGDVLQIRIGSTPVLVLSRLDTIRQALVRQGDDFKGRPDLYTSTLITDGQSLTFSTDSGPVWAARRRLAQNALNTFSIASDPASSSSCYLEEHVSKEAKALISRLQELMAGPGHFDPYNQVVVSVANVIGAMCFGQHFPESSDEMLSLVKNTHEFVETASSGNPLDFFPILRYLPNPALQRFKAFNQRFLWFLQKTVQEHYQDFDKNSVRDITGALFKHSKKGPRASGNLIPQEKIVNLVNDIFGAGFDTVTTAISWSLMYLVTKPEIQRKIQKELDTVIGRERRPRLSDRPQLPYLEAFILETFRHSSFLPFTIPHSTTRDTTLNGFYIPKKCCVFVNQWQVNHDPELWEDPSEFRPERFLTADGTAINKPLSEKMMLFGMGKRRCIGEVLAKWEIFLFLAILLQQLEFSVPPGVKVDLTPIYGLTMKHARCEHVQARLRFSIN

AC50, inactive and 20 µM (active):
CN1C(C(=O)Nc2ccccn2)=C(O)c2ccccc2S1(=O)=O

AC50, active:
COCCn1c(=O)c(-c2cc(F)cc(F)c2)nc2cncnc21 2 µM
CCc1ccc(C2=Nn3c(nnc3-c3cccs3)SC2)cc1 3.55 µM
CCOC(=O)C1=C(C)NC2(O)c3ccccc3C(=O)C12O (centres undefined) 20 µM
O=[N+]([O-])c1ccc(N2CCCC2)cc1N1CCCC1 0.316 µM
CN(C)Cc1ccccc1-c1nc(N(C)C)c2ccccc2n1 1.26 µM
CCOc1nnc(C)c2c(C)n(-c3ccc(Cl)cc3)nc12 10 µM
N#Cc1c(-c2ccccc2)ccnc1Oc1ccccc1 1.12 µM
O=C(Oc1ccccc1)N1CCC2(CCCN(c3ncccn3)C2)CC1 10 µM
Cc1cc(/C=C2\SC(=S)NC2=O)c(C)n1C 5.01 µM
c1ccc(CSc2nnc(-c3sccc3-n3cccc3)o2)cc1 2.82 µM
CSc1n[nH]c(-c2sccc2OCc2ccc(C)cc2)n1 1.41 µM
COc1cccc(Cn2c(=O)c(-c3cccs3)nc3cncnc32)c1 5.01 µM
COc1ccc(CNc2cc(-c3cccc(NS(C)(=O)=O)c3)ncn2)c(OC)c1 15.8 µM
CCOC(=O)c1ccc(Nc2nc(C(=O)OCC)nc3ccccc23)cc1 0.891 µM
CCOc1cc(CNc2ccc(OC)cc2)cc(Br)c1OCC(=O)NC(C)(C)C 11.2 µM
Cc1nn(CC(O)COc2ccc3c(c2)CCC3)c(C)c1Br (centres undefined) 12.6 µM
Cc1ccc(Oc2cc(N3CCOCC3)nc(-c3ccccc3)n2)cc1 2.51 µM
COc1cccc(Sc2cc(N3CCOCC3)nc(-c3ccccc3)n2)c1 2.51 µM
N#Cc1c(NC(=O)C(F)(F)F)sc2c3c(=O)c4ccccc4c(=O)c=3oc3ccccc3c12 1 µM
COC(=O)c1cnn(C(=O)c2cc(OC)ccc2Br)c1N 28.2 µM
CCOC(=O)C(C(=O)NCc1ccc(C)cc1)c1ncc(C(F)(F)F)cc1Cl (centres undefined) 10 µM
C(=C\c1nnc(-c2cccs2)o1)/c1ccccc1 2.51 µM
O=C(Cc1cccs1)N/N=C/C(Br)=C/c1ccccc1 5.01 µM
Clc1ccccc1-c1ccc2ncnc(NCc3cccnc3)c2c1 0.158 µM
CN(C)Cc1ccccc1-c1cc(-n2ccnc2)ncn1 5.01 µM
COc1ccccc1C(=O)NC(=S)N1CCCc2ccccc21 2.24 µM
COc1ccc([C@@H]2CNC(=O)C2)cc1OC1CCCC1 3.16 µM and 3.98 µM
Oc1ccc(-c2[nH]ncc2-c2ccc(Cl)cc2)c(O)c1 1.58 µM
CCOC(=O)c1cc2c(C)n(-c3ccc(C)cc3)c(C)c2ccc1=O 12.6 µM
Nc1c(C(=O)NCc2ccccc2)sc2nc3c(cc12)C(=O)CCC3 20 µM
COC(=O)CCC(=O)NNC(=O)CCCOc1ccc(Cl)cc1Cl 12.6 µM
CCOc1ccc(CCNC(=O)C2CC(=O)N(C3CCCC3)C2)cc1OCC (centres undefined) 10 µM
NC(=O)c1ccc(-c2ncc(-c3ccccc3)o2)cc1 0.631 µM
COc1ccc2[nH]c3c(NCCCN4CCCC4=O)ncnc3c2c1 11.2 µM
COc1cccc(-c2cc(NCCc3c[nH]c4ccc(OC)cc34)ncn2)c1 0.794 µM
O=C(c1cc(-c2cccs2)on1)N1CCN(c2ccc(F)cc2)CC1 2.82 µM
CC(=O)N1c2c(cc(Br)cc2S(=O)(=O)NCC2COc3ccccc3O2)CC1C (centres undefined) 3.16 µM
O=c1c(-c2cc(F)cc(F)c2)nc2cnc(Oc3ccccc3)nc2n1C1CC1 2.51 µM
O=c1c(-c2cccs2)nc2cnc(Oc3ccccc3)nc2n1C1CC1 2.51 µM
CN(C)C(=O)c1ccc(-c2nccc(N(C)Cc3ccco3)n2)cc1 12.6 µM
O=C1c2cccc3c(Cl)ccc(c23)C(=O)N1O 3.16 µM
CCCC(=O)Nc1cccc(Oc2nc(C)cc(C)c2C#N)c1 5.01 µM
Clc1ccc(SCc2cc(-c3ccccc3)no2)cc1 6.31 µM
N#CCCn1cc(/C=N/O)c(-c2ccc(Cl)cc2)n1 0.891 µM
O=C1S/C(=C/c2ccc(N3CCOCC3)o2)C(=O)N1Cc1ccc(F)cc1 3.55 µM
CCOC(=O)Cn1nnc2c(sc3nc4c(c(-c5ccc(Cl)cc5)c32)CCC4)c1=O 3.16 µM
N#Cc1ccc(CN2CC[C@@]3(CCCN(C(=O)c4cc(C(F)(F)F)cc(C(F)(F)F)c4)C3)C2)cc1 25.1 µM
CCOC(=O)C1=C(C)NC(=O)NC1c1ccoc1 (centres undefined) 15.8 µM
O=C(CC1C(=O)N(c2ccc(Cl)cc2)C(=S)N1CCc1ccncc1)Nc1ccc(F)cc1 (centres undefined) 5.01 µM
N#CCCn1c(=O)c(-c2ccc(Cl)cc2)nc2cnc(N3CCOCC3)nc21 15.8 µM
O=C(Cc1ncc(C(F)(F)F)cc1Cl)Nc1cccc(Br)c1 17.8 µM
Cc1cccc(CNc2nc(-c3ccoc3)nc3ccccc23)c1 1.26 µM

AC50, inactive:
COc1ccccc1CNC(=O)CSc1nc2nc(C)cc(C)n2n1
CCCCNC(=O)NS(=O)(=O)c1ccc(C)cc1
N#CCCn1c(=O)c(CCc2ccccc2)nc2cnc(Nc3ccccc3)nc21
O=C(CC1CCCCC1)N1CCC(c2nc(-c3ccc(S(=O)(=O)N4CCCC4)cc3)no2)CC1
Cc1ccc2nc(N3CCN(S(=O)(=O)c4ccc5c(c4)OCCO5)CC3)c(C#N)cc2c1
CC(=O)Nc1c(S(=O)(=O)c2ccccc2)c2nc3ccccc3nc2n1Cc1ccccc1
Cc1noc(C)c1C(=O)N1CCC2(CCCN(C(c3ccccc3)c3ccccc3)C2)CC1
CC(C)C[C@H](NC(=O)[C@@H](O)[C@@H](N)Cc1ccccc1)C(=O)O
COc1ccc(CCNC(=O)CCN2C(=O)COc3ccc(C)cc32)cc1OC
COC(=O)[C@@]1(Cc2ccc(F)cc2)[C@@H]2C(=CC(=O)[C@H]2CC(=O)C(=O)N(C)C)CN1C(=O)c1ccccc1
CO/N=C(\C(=O)N[C@@H]1C(=O)N2C(C(=O)O)=C(COC(C)=O)CS[C@@H]12)c1csc(N)n1
CC(C)N=C(Nc1ccc(Cl)cc1)c1cccnc1
COC(=O)[C@@]1(Cc2ccc(F)cc2)[C@H]2c3cc(C(=O)N4CCCC4)n(CCCNc4ncc(C(F)(F)F)cc4Cl)c3C[C@H]2CN1C(=O)c1ccccc1
O=C(c1ccncc1)N1CCC2(CCN(Cc3nccs3)CC2)CC1
CCOC(=O)C1CCCN(S(=O)(=O)c2ccccc2)C1 (centres undefined)
CCS(=O)(=O)N1CCC(C(=O)NCCCN2CCCC2)CC1
Cc1ccc(SCC(=O)NNC(=O)C2CCCCC2)cc1
Cc1ccc(CS(=O)(=O)CCC(=O)N2CCOCC2)cc1
COc1ccc(N2C(=O)NC(NC(=O)c3ccncc3)(C(F)(F)F)C2=O)cc1 (centres undefined)
O=c1nc(N2CCOCC2)ccn1-c1nc(-c2ccccc2)oc1-c1ccccc1
CCOc1ccc(/C(O)=C2/C(=O)C(=O)N(CCOCCO)C2c2cccnc2)cc1 (centres undefined)
CC(C)(C)NC(=O)CN(Cc1cccs1)C(=O)CCC(=O)Nc1nccs1
COc1ccc(Oc2nc(C)cc(C)c2S(=O)(=O)c2ccc(C)cc2)cc1
COC(=O)CSc1ncc(OC)c(OC)n1
CN1C(=O)C(CC(N)=O)N(NC(=O)c2ccc(Cl)cc2)C1=S (centres undefined)
Cc1ccc(OC(=O)c2cccc(C(=O)Oc3ccc(C)cn3)n2)nc1
Cc1ccc(-n2cnc(=O)c3cccnc32)cc1
Cn1cc(/C=C2/SC(=O)N(CC(=O)Nc3ccc4c(c3)OCO4)C2=O)c2ccccc21
CCOC(=O)N1CCN(CC(=O)c2ccc3c(c2)CCN3)CC1
Cc1cnn(CCC(=O)NNC(=S)Nc2ccc(F)cc2)c1
COc1ccc(Nc2ncc(C(=O)N3CCN(c4ccc(F)cc4)CC3)c3ccccc23)cc1
C[C@@H]1C[C@@H]2[C@H]3CCC4=CC(=O)C=C[C@]4(C)[C@]3(Cl)[C@@H](O)C[C@@]2(C)[C@@]1(O)C(=O)CO
Cc1ccc(S(=O)(=O)N(CC(=O)NCCC2=CCCCC2)Cc2ccccc2F)cc1
O=C(CCN1C(=O)C2C3C=CC(C3)C2C1=O)Nc1c(F)cccc1F (centres undefined)
O=C(c1ccco1)N1CCC[C@@]2(CCN(Cc3nccs3)C2)C1
O=C(c1ccco1)N1CCC2(CC1)CCN(C(c1ccccc1)c1ccccc1)CC2
Cn1c(=O)[nH]c2ncn(C)c2c1=O
COc1ccccc1CN1CCCC2(CCN(S(C)(=O)=O)CC2)C1
Cc1cc2c(s1)CCCCC(=O)N2
O=C1c2ccccc2C(=O)N1CCCCN(C(=O)c1cccc([N+](=O)[O-])c1)c1ccc(Cl)cc1

activity, negative = inhibition, inactive:
C[C@H](O/N=C1/[C@H]2O[C@@H]2[C@@H](O)[C@H]2[C@H]1CCn1c(=O)n(-c3ccccc3)c(=O)n12)c1cn([C@H]2COC[C@H]2O)nn1 4.91% [at 11.4 µM]
CC[N+](CC)(CC)CC[C@](O)(c1ccccc1)C1CCCCC1 -11.1% [at 25.6 µM]
CN(C(=O)C(Cl)Cl)c1ccc(OC(=O)c2ccco2)cc1 -3.35% [at 25.6 µM]
Oc1c(CN2CCOCC2)ccc(CN2CCOCC2)c1O -11.9% [at 2.29 µM]
O=C1[C@@H]2[C@@H](C(=O)N1c1ccc(OCc3ccccc3)cc1)[C@@H]1c3ccccc3[C@@H]2[n+]2ccccc21 -19.6% [at 11.4 µM]
Clc1ccccc1NN(Cc1ccccn1)c1ccccc1Cl -22.4% [at 2.29 µM]
